Compounds without any hit were thinned out: in the full panel of roughly 83,000, 20% have a hit.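 Testing used 96-well plates and a 48-hour single-concentration exposure. Example: -40 means 40% of the starting cells died.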 A number with no mark means an inactive call. Calls of active or inactive are those of the source. How the source made its calls: active means growth percent below 10; inactive means the rest.
test system: HL-60(TB) leukemia; experiment: NCI-60 one-dose screen, 48 h (100 = growth as untreated, 0 = no growth, -100 = all killed); settings: 10 µM unless noted

| Compound | growth |
| --- | --- |
| N[C@@H]1CCC[C@H]1NCCCCN1C(=O)c2cccc3cc([N+](=O)[O-])cc(c23)C1=O | 30.5% |
| CC(=C(c1ccc(OCCN2CCCCC2)cc1)c1ccc(OCCN2CCCCC2)cc1)c1ccc(Cl)cc1 | -62% (active) |
| N#Cc1ncc(-c2cc(F)ccc2F)c(NC2CCCCCC2)n1 | 86.9% |
| COc1cc(NC(=O)Nc2cnc(Nc3ccc(N4CCOCC4)cc3)nc2Oc2ccc(C(F)(F)F)cc2)cc(OC)c1 | 96.4% |
| CCCCCCCCC(=O)OCCCC(CCC(CCC1CCCO1)OC(=O)CCCCCCCC)OC(=O)CCCCCCCC (centres undefined) | 89% |
| C[C@@H](NC(=O)c1ncnc(N)c1Cl)c1ncc(C(=O)Nc2cc(C(F)(F)F)c(Cl)cn2)s1 | 35.4% |
| C=C1C(=O)O[C@H]2[C@H]1CC/C(COC(=O)/C=C/C(=O)OC/C1=C/CC[C@@]3(C)O[C@H]3[C@H]3OC(=O)C(=C)[C@@H]3CC1)=C\CC[C@@]1(C)O[C@@H]21 | -23.6% (active) |
| NS(=O)(=O)c1ccc(NCC(=O)Nc2ccc(-c3nc4ccccc4s3)cc2)cc1 | 33.4% |
| O=C1C=CC(=O)N1c1ccc(I)cc1Cl | 97.9% |
| N/C(=N\C(N)=N\c1nc2ccccc2s1)c1ccncc1 | 35.2% |
| COc1cc(OC)cc(N2CCN(C(=O)Nc3nc4cc(F)ccc4nc3OC)CC2)c1 | -17% (active) |
| OC1CCCN(Cc2ccccc2)C1 (centres undefined) | 114% |
| COc1cc2ncnc(Oc3cccc(NC(=O)Nc4cc(C(C)(C)C(F)(F)F)on4)c3)c2cc1OC | 12.1% |
| O=C(Nc1ccc(-n2cc(-c3ccncc3)c(-c3ccc(O)c(Cl)c3)n2)cc1)c1ccc(Cl)c(C(F)(F)F)c1 | 10.9% |
| CCC(C)C1NC(=O)C(CCCCN)NC(=O)C(CCCCN)NC(=O)C(CC(C)C)NC(=O)C(CCCCN)NC(=O)C(C(C)CC)NC(=O)C(C(C)C)NC(=O)C(C(C)CC)NC(=O)C(CCCCN)NC(=O)C(CCCCN)NC(=O)C(C)NC(=O)C(CCCCN)NC(=O)C(CC(C)C)NC1=O (centres undefined) | -35.2% (active) |
| COc1ccc(C(=O)/C=C/c2ccc(Cl)cc2)cc1S(N)(=O)=O | -3.41% (active) |
| O=C(Oc1ccccc1[N+](=O)[O-])C1CCCN1C(=O)OCc1ccccc1 (centres undefined) | 58.9% |

| Compound | growth |
| --- | --- |
| c1cc(C2=N[C@@H]3c4ccccc4C[C@@H]3O2)nc(C2=N[C@@H]3c4ccccc4C[C@@H]3O2)c1 | 105% |
| COc1ccc(-c2nc3sccn3c2/C=C/C(=O)c2cc(OC)c(OC)c(OC)c2)cc1OC | 6.14% (active) |
| C[C@@H](N)c1ccc(C(=O)Nc2ccnc3[nH]ccc23)cc1 | 67.5% |
| COc1cc(-c2cc(-c3cc(OC)c(OC)c(OC)c3)nc3nc(N)[nH]c(=O)c23)ccc1Oc1ccnc2cc(Cl)ccc12 | 11.4% |
| O=C(Nc1c(Cl)cc(Cl)cc1Cl)ON=C1CCCCC1 | 101% |
| COc1ccc(/C=C2\CCCC3=C2NC(N)=NC3c2ccc(OC)cc2)cc1 (centres undefined) | 67.8% |
| O=C(Nc1ccc2c(c1)OCO2)C(=O)c1c[nH]c2cc(F)ccc12 | 53.5% |
| CC(C)(C#N)c1cc(C(=O)Nc2cc(Nc3ncccc3-c3ncnc4nc[nH]c34)ccc2F)cc(C(F)(F)F)c1 | 35.3% |
| C[C@H]1[C@H](OC(=O)CCC(=O)O)O[C@@H]2O[C@]3(C)CC[C@H]4[C@H](C)CC[C@@H]1[C@@]24OO3 | -30.5% (active) |
| Clc1nc(Oc2ccccc2)nc(-c2cn(-c3ccccc3)c3ccccc23)n1 | 63.2% |
| COc1ccc(CN2c3ccccc3Sc3ccccc32)c(F)c1 | -27% (active) |
| CN(C(=O)c1ccccc1)N(C)C(=O)c1ccccc1 | 92.8% |
| O=C(NCc1cccnc1)c1cc(-c2csc3c(=O)cc(N4CCOCC4)oc23)cc2c1OCCO2 | -35.1% (active) |
| Nc1nc(Nc2ccccc2SSc2ccccc2Nc2nc(N)nc(-c3ccc(I)cc3)n2)nc(-c2ccc(I)cc2)n1 | 83.1% |
| COc1cccc(C2=NN3C(C2)c2ccccc2OC3c2ccc(/C=C3\SC(=O)NC3=O)cc2)c1 (centres undefined) | 100% |
| O=C1COCCN1c1ccc(NCc2cn(Cc3ccccc3)c3ccccc23)cc1 | 99.1% |
| CCn1c2ccccc2c2cc(C(O)c3cccc4ncccc34)ccc21 (centres undefined) | 10.5% |
